This is a sample that favours compounds with a hit; in the whole collection about 8.7% have one here.
Pf growth 48h = P. falciparum growth inhibition at 48 hours (one generation); P. falciparum luciferase growth in erythrocytes, 48 h; Potency, µM (doses to about 28.7 µM), actives largely listed as inhibitors; hit rate 5.9% among 310,000; AID 504832
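Growth was read as firefly luciferase luminescence after a 48 h, 37 C, 5% CO2 exposure of compounds to reporter-bearing P. falciparum cultures (0.1% parasitemia, 2% hematocrit final) in Albumax-supplemented RPMI 1640.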
AMA1-RON2 inh = inhibitors of Plasmodium falciparum AMA1-RON2 interaction | AlphaScreen AMA1-biotinylated RON2 peptide binding | Potency, µM (titrated, usually from 58.2 µM), actives largely listed as inhibitors | hit rate 0.2% among 360,000; note: nearly all actives have a fitted effect of over 45% in size
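AMA1 (3D7) with his tag at 25 nM final met compounds first, then biotinylated RON2 peptide at 25 nM; detection used donor plus acceptor beads, 10 µg/mL apiece, read by AlphaScreen after 30 min at room temperature.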
Pf growth 96h = P. falciparum growth inhibition at 96 hours; P. falciparum luciferase reporter growth, 96 h; Potency, µM (highest dose often 28.7 µM), actives largely listed as inhibitors; hit rate 6.9% among 320,000; AID 504834
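Readout is luminescence from an integrated firefly luciferase in P. falciparum. Red cells, 2% hematocrit and 0.05% parasitemia final, were cultured with compound through two parasite generations (96 hours) at 37 C, 5% CO2.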
VACV mCherry inh = vaccinia inhibition (mCherry reporter); Vaccinia virus mCherry reporter infection, fluorescence; Potency, µM (series often up to 36.5 µM), hits mostly inhibitors; hit rate 0.63% among 310,000; AID 720579; calls by dose curve; tested in A549 cells; note: nearly all actives have a fitted effect of over 35% in size
VACV Venus inh = vaccinia inhibition (Venus reporter); Vaccinia virus Venus reporter expression, fluorescence; Potency, µM (titrated, usually from 36.5 µM), actives largely listed as inhibitors; hit rate 0.46% among 330,000; calls by dose curve; tested in A549 cells; note: nearly all actives have a fitted effect of over 30% in size
Numbers stand for hits; – = inactive; ? = inconclusive; · = no result shown; [ ] = another dose, or the depositor's remark. Unless noted, calls come from the whole dose curve; as a rule, active = well fitted curve in the direction sought with a large enough effect; inconclusive = small, poorly fitted or top-dose-only effect, or another doubt; inactive = no such curve, though single readings can be large; an effect the other way counts as inactive or inconclusive.

SMILES	Pf growth 48h	AMA1-RON2 inh	Pf growth 96h	VACV mCherry inh	VACV Venus inh
CCOC(=O)Cn1c(=O)oc2cc(S(=O)(=O)N3CCN(c4cc(C)ccc4C)CC3)ccc21	·	·	·	–	–
COc1ccc(Cl)cc1NC(=O)CN(C)C(=O)CSc1ccc2c(c1)OCCO2	?	–	–	·	·
O=C(c1ccccc1)N1CCN(c2ccc(Cl)cc2)CC1	?	–	15µM	–	–
O=C(c1ccc(S(=O)(=O)N2CCCCC2)cc1)N1CCc2ccccc2C1	?	–	3.3µM	–	–
COc1cccc(NC(=O)c2ccc(NCCCN3CC(C)CC(C)C3)c([N+](=O)[O-])c2)c1 (stereo not drawn)	?	–	3.7µM	–	–
Cn1nc(C(C)(C)C)c([N+](=O)[O-])c1C(=O)Nc1cccc2ccccc12	12µM	–	12µM	·	·
Cc1nn(-c2c(Cl)cc(Cl)cc2Cl)c(=O)c2ccccc12	·	–	13.1µM	·	?
COc1cccc(OCc2nc3ccccc3n2C)c1	·	·	·	–	–
C#CCOCCOCCOCCNc1nc(N2CCN(C(=O)Cn3cc(CCCCN)nn3)CC2)nc(N2CCN(C(=O)[C@H](C)n3cc(CCC(=O)O)nn3)CC2)n1	·	–	·	–	–
N#C/C(=N\Nc1ccc(Cl)cc1)C(=O)c1ccccc1	–	–	·	–	?
Cc1ccn(CCC(=O)N2CCCC(N3CCN(c4ccccc4C)CC3)C2)n1 (stereo not drawn)	·	–	·	?	–
Cc1cccc(C(=O)NCC(=O)OCc2cc(=O)n3nc(C4CC4)sc3n2)c1	·	·	·	–	–
O=C1[C@@H]2CSC(c3ccc(F)cc3)N2C(=O)N1c1ccc(Cl)cc1 (stereo partly drawn)	·	·	·	–	–
COc1cc(/C=C/C(=O)OCC(=O)Nc2ccc(S(=O)(=O)N3CCCC3)cc2)ccc1O	?	–	9.28µM	–	–
CC(C)(C)c1ccc(C(=O)c2c[nH]c(C(=O)NCc3cccnc3)c2)cc1	8.3µM	–	5.2µM	·	·
Cc1n(C)c2cc(Cl)ccc2[n+]1Cc1ccccc1	2.9µM	–	–	–	–
CSc1ccc(-c2nc3ccc(C)cn3c2Nc2ccccc2C)cc1	·	·	·	–	–
CCN(CC)c1ccc(CNCCCSc2nnnn2C)cc1	·	·	·	–	–
COc1ccc2c(CSc3nc4nc(C)cc(C)n4n3)cc(=O)oc2c1	13µM	–	–	–	–
CCCOc1ccc(C(=O)OCC(=O)NCCc2ccc(OCC)c(OCC)c2)cc1OC	?	–	13.1µM	–	–
CCN1CCN(c2ccc(S(=O)(=O)N3CCOCC3)cc2NC(=O)COc2ccc(F)cc2Cl)CC1	?	–	4.7µM	–	–
COc1cccc(-c2nc(CS(=O)(=O)CC(=O)NCc3cccc(Cl)c3)c(C)o2)c1	·	·	·	–	–
CN(C)CCCN1C(=O)C(=O)/C(=C(/O)c2ccccc2)C1c1ccccn1 (stereo not drawn)	–	·	–	·	·
COc1ccc(C(=O)NCC2(c3ccccc3)CCOCC2)cc1[N+](=O)[O-]	–	–	?	–	–
O=S(=O)(c1cccc(C(F)(F)F)c1)N1CCN(c2nnnn2-c2ccccc2)CC1	–	–	8.28µM	·	·
SMILES	Pf growth 48h	AMA1-RON2 inh	Pf growth 96h	VACV mCherry inh	VACV Venus inh
[O-]/C(=C(\C(=S)Nc1ccc(SC(F)F)cc1)[n+]1ccccc1)c1cc(Cl)ccc1Cl	–	–	–	–	–
CCCN1CNc2c(c(=O)[nH]c(=S)n2CCc2c(C)cccc2C)C1	·	·	·	–	–
CC(C)Cn1c(SCC(=O)N2CCc3ccccc3C2)nc2cc(Cl)ccc2c1=O	?	–	4.65µM	–	–
COc1ccc(OC)c(N(C(=O)c2snc(C(N)=O)c2N)C(C(=O)NCc2ccccc2)c2ccc(O)cc2)c1 (stereo not drawn)	10µM	–	13µM	–	–
Cc1ccc(S(=O)(=O)N2CCN(Cc3cc(Br)ccc3O)CC2)cc1	·	·	·	–	–
C/C(=N/NS(=O)(=O)c1ccc(C)c(C)c1)c1c[nH]c2ccccc12	?	–	–	·	·
